# Bioassay records as filed in PubChem.
# Shown are actives, neighbours in structure and some others; about 19% of the full set was active somewhere.
# IL1B secr inh: inhibitors of inflammasome signaling (IL-1 beta secretion); THP-1 LPS/ATP IL-1B secretion, AlphaLISA, 16 h; hits give low values; activity change, % at 57.5 µM; actives 4.7% (n = 360,000); AID 743279; in the data active = activity change below about -50%; inconclusive = mostly about -30% to -49%
#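 THP-1 cells pretreated 1 hr with compounds (up to 57.5 uM final), then stimulated with LPS (250 ng/mL final) plus ATP (1.25 mM final); secreted IL-1B measured by AlphaLISA after 16 hr, decreased signal indicating inhibition.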
# TGFb inhibitor: TGF-b pathway inhibition. HepG2 CAGA-GFP TGF-b/SMAD3 reporter, GFP fluorescence, 18 h; TGF-beta stimulated, 500 pg/mL final. actives 1.2% (n = 410,000). Potency, µM (highest dose often 46.1 µM), usual class: inhibitors. AID 588855; also: nearly all actives have a fitted effect of over 65% in size
#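 GFP signal (ex488/em500-530) from TGF-beta-stimulated HEPG2 CAGA-GFP cells, 500 pg/mL final, 18 h at 37 degrees C in DMEM plus 1% FBS, normalized to unstimulated and DMSO-stimulated controls.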
# HepG2 viability: counter-screen for TGF-b inhibitors: cytotoxicity in HepG2 cells | Potency, µM (titrated, usually from 46.1 µM), usual class: cytotoxic | actives 0.76% (n = 410,000) | AID 588856 | HepG2 CAGA-GFP viability, ATP luminescence, 18 h
#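 CellTiter-Glo luminescence gave cytotoxicity after 18 hours at 37 degrees C. The cells were HepG2 CAGA-GFP in 1% FBS DMEM, stimulated with 500 pg/mL TGF-beta after compound addition. %Activity was normalised to no-cell wells (complete cell-killing) and DMSO (no toxicity), and curves were fitted and classified.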
# S-ASM inh: human S-ASM enzyme inhibition; placental ASM, HMU-PC fluorogenic substrate, 60 min; Potency, µM (doses to about 57.5 µM), usual class: inhibitors; actives 0.006% (n = 340,000); AID 504937
# Target sequence (P17405 47-631 limits assumed): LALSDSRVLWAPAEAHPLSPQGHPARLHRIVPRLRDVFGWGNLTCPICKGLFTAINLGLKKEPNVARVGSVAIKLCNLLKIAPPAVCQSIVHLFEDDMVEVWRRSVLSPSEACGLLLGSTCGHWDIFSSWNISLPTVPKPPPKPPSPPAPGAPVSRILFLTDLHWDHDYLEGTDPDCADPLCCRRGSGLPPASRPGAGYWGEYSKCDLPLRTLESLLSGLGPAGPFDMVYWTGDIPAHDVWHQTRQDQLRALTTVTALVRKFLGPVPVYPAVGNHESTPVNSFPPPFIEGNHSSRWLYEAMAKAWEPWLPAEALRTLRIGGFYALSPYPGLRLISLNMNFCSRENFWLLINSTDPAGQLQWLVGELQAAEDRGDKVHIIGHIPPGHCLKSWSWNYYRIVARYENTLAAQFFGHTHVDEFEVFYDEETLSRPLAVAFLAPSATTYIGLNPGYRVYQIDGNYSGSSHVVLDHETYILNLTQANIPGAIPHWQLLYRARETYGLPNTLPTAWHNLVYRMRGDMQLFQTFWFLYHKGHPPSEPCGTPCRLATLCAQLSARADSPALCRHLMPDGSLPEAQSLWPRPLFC
#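 Human placenta-derived ASM enzyme was preincubated with compound for 10 minutes at room temperature, then given fluorogenic substrate HMU-PC0 (9 uM final) for 60 minutes at 37 °C; a pH 10 stop preceded fluorescence reading at Ex 386/Em 447 nm.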
# TDP1 cell noCPT: qHTS for Inhibitors of human tyrosyl-DNA phosphodiesterase 1 (TDP1): qHTS in cells in absence of CPT; actives 15% (n = 420,000); DT40 Tdp1-/- hTDP1 cells, no CPT, ATP luminescence, 48 h; Potency, µM (titrated, usually from 46.2 µM), most hits filed as inhibitors; also: nearly all actives have a fitted effect of over 55% in size
#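 Readout: luminescence from CellTiter-Glo after 30 min in the dark at RT. Cells: DT40 Tdp1-/- with stable hTDP1, 400/well. Exposure: compounds alone, ≥48 hr, 37 °C.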
# DT40 TDP1 CPT: growth inhibition of DT40 Tdp1-/-;hTDP1 cells with camptothecin (screen for TDP1 inhibitors); actives 12% (n = 420,000); chicken DT40 Tdp1-/-;hTDP1 cells + 20 nM CPT, ATP luminescence, 48 h; Potency, µM (doses to about 46.2 µM), most hits filed as inhibitors; also: nearly all actives have a fitted effect of over 55% in size
#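 Cell growth measured by CellTiter-Glo luminescence after a minimum 48 h, 37 C compound exposure with 20 nM CPT in Tdp1-knockout DT40 cells stably expressing hTDP1, seeded 400/well; qHTS titration format.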
# Hits are given with their value; – = inactive; ? = inconclusive; · = no result shown; + = active, no number; [ ] = remark or other dose. Unless noted, calls follow the shape of the dose curve; as a rule, active = well fitted curve in the direction sought with a large enough effect; inconclusive = small, poorly fitted or top-dose-only effect, or another doubt; inactive = no such curve, though single readings can be large; an effect the other way counts as inactive or inconclusive.
SMILES,IL1B secr inh,TGFb inhibitor,HepG2 viability,S-ASM inh,TDP1 cell noCPT,DT40 TDP1 CPT
CCCCC(c1nnnn1CC1CCCO1)N1CCN(c2cc(Cl)ccc2C)CC1 (stereo unspecified),–,–,–,–,16µM,?
COc1cccc(-c2cc(NC=O)c3ncc(-c4cccc(C(=O)N(C)C)c4)n3c2)c1,–,–,–,·,?,?
COCCCNC(=O)CCC(=O)N1Cc2ccccc2Oc2ncccc21,·,–,–,·,–,–
O=C(c1ccc(Br)cc1)N1CCN(Cc2ccccc2)CC1,–,–,–,–,–,–
CC(C)OC(=O)c1cc2c(ccn2C)n1CC(=O)N(Cc1ccccc1)c1ccccc1,-64,?,–,–,16µM,?
CSc1ncc(CN2CCC(C(=O)Nc3cccc(-c4cscn4)c3)CC2)cn1,?,?,–,–,?,?
O=C(Nc1ccccc1)N1CCC2(CC1)CCN(C(=O)c1cccc(F)c1)CC2,·,·,·,·,?,–
Cc1nn(C(=O)c2cccc(F)c2)c(C)c1S(=O)(=O)N1CCCCCC1,·,–,–,·,–,–
COc1cc(C(=O)NNC(=S)NC(=O)/C=C/c2ccccc2)cc(OC)c1OC,–,–,–,–,?,16.4µM
COc1ccc(C(=O)c2ccc(OC)cc2OC)cc1,–,–,–,–,5.8µM,–
Nc1ccc(SC(F)(F)F)cc1C(=O)c1ccccc1,-102.7,12.6µM,–,–,?,?
CC(C)(C)c1ccc(C(=O)N2CCN(c3ncccn3)CC2)cc1,–,–,–,–,–,–
CC1(C)C[C@@H]2C(=O)CCC3O[C@@]3(C)CCC21 (stereo partly specified),·,·,·,·,–,–
CCOc1ccc(OCC)c(NC(=O)CN2CCN(c3cc(C)ccc3C)CC2)c1,–,–,–,–,23µM,21µM
O=C(C1CCN(c2nnc(-n3cccc3)s2)CC1)N1CCN(Cc2ccc3c(c2)OCO3)CC1,–,–,–,–,15µM,?
CCOC(=O)/C=C/C(=O)Nc1ccc(Oc2ccccc2)cc1,-73,?,–,–,?,?
COc1ccc(/C=C/C2=CC(C)(C)NC(=S)N2)cc1,–,–,–,–,?,–
O=C(NCc1cccs1)c1nn(-c2ccccc2)nc1CO,·,–,–,·,?,–
Cc1ccc(N(C)C(=O)c2cnc(N3CCOCC3)c3ccccc23)cc1C,·,–,–,·,?,23µM
Cc1c(Cl)cccc1NC(=O)CNS(=O)(=O)c1cccs1,·,–,–,·,–,–
O=S(=O)(N1CCCCC1)N1CCN(CC(O)COc2ccc3cc(Br)ccc3c2)CC1 (stereo unspecified),-52.4,–,–,–,11.2µM,11.2µM
CC(=O)c1cccc(NC(=O)CSc2nc(C3CC3)nc3ccccc23)c1,-96.2,–,–,–,16.4µM,?
O=C(Oc1ccc2c(-c3ccccc3)cc(=O)oc2c1)C1CCCCC1,–,–,–,–,?,?
CCc1c(-c2ccccc2)nc2ccccc2c1C(=O)NCCc1ccccc1,·,?,–,·,23µM,?
COc1cc(-c2cc3nc(NCCN(C)C)ccn3n2)cc(OC)c1OC,–,–,–,·,–,–
SMILES,IL1B secr inh,TGFb inhibitor,HepG2 viability,S-ASM inh,TDP1 cell noCPT,DT40 TDP1 CPT
COCCSc1nnc(NC(=O)c2ccc([N+](=O)[O-])cc2)s1,–,–,–,–,–,–
Cc1ccccc1CS(=O)(=O)Cc1ccc(C(=O)NCCc2ccc(Cl)cc2)o1,·,14µM,–,·,?,21µM
C#CCn1cc2c(c1-c1ccccc1)c(=O)n(C)c(=O)n2C,–,–,–,·,21µM,16µM
COc1cc2c(cc1NC(=O)COCC(=O)O)oc1ccccc12,–,–,–,–,–,–
CC(=O)c1ccc(NC2=C(N3CCOCC3)C(=O)c3ccccc3C2=O)cc1,-76,?,–,–,21µM,23µM
Cc1ccc(-c2cc(=O)c3cc(F)ccc3[nH]2)cc1,–,–,–,–,?,23µM
CCC(C)NC(=O)CCCc1nnc2n(CC(C)C)c(=O)c3sccc3n12 (stereo unspecified),·,–,–,·,–,–
Clc1cccc(Cc2c(-c3ccco3)nc3ccc(Br)cn23)c1,–,13µM,–,·,23µM,?
O=C(COC(=O)c1c(F)cccc1Cl)NCC1CCCCC1,–,–,–,–,–,?
O=C(c1[nH]ncc1-c1ccccc1)C1CO1 (stereo unspecified),-73,–,13µM,–,13µM,9.2µM
N=C(N)SCc1ncccc1O,–,–,–,–,–,–
O=C(OCC(=O)c1c[nH]c2ccccc12)c1cccc([N+](=O)[O-])c1,–,–,–,–,–,–
COc1ccc(C)cc1S(=O)(=O)N(CC(=O)N1CCOCC1)Cc1ccccc1,–,–,–,–,–,–
CCOC(=O)c1ccc(S(=O)(=O)N2CCN(C(=O)c3cc(=O)c4ccccc4o3)CC2)cc1,-116,–,–,–,–,–
CCO[C@@H]1OC(C(=O)N2CCN(Cc3ccccc3)CC2)=C[C@H](C2CC2)[C@H]1CCCO,–,–,–,–,?,?
CCOC(=O)N1CCN(C(=O)C(=O)NN)CC1,–,–,–,–,–,–
Cc1nn2c(N3CCOCC3)cc(C(C)C)nc2c1-c1ccccc1,–,–,–,–,–,?
CCC(=O)N1CCc2cc(S(=O)(=O)N3CCCCC3CC)ccc21 (stereo unspecified),–,–,–,–,–,–
NC1=NC(=Nc2cccc(S(N)(=O)=O)c2)c2ccccc21,?,–,–,–,–,–
COc1cc(F)ccc1CN1CCC(n2nccc2NC(=O)C2CCOC2)CC1 (stereo unspecified),–,?,–,–,–,–
COc1ccc(-c2nc(CSCC(=O)NCCC3=CCCCC3)c(C)o2)cc1OC,–,–,–,–,?,?
Oc1ccccc1Nc1nc(NCc2ccccc2)c2ccccc2n1,-100.6,11.2µM,–,–,11.6µM,11.6µM
COc1ccccc1-c1ccnc(-n2ncc(C(=O)NCc3cccnc3)c2C)n1,·,·,·,·,–,–[9.04 µM]
CCOc1ccc(NC(=O)Cn2nc(CC)n3c(cc4sccc43)c2=O)cc1,·,–,–,·,–,–
